# Measurements published in PubChem BioAssay (EPA / NIEHS).
# More than one record can exist for a structure, and the calls need not agree. The source made the active and inactive calls. How the source made its calls: active means hit-call score of the fitted dose curve at least 0.9, where 1 is the maximum; inactive means score below 0.9.
# How the values were obtained:
# [1] = ATG_Sox_CIS: Attagene CIS-FACTORIAL HepG2 Assay for human SRY-box transcription factor (SOX) (AID 2282960); conditions: HepG2 Attagene cis-factorial SOX reporter, mRNA; actives raise or lower the signal
# Summary of the method: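 After 24 h of chemical treatment, transfected HepG2 reporter cells are lysed for total RNA. Transcript levels come from RT-PCR with labelled primer extension and capillary electrophoresis, analysed bidirectionally versus DMSO.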
# [2] = biological target: Transcription factor Sp1 (Homo sapiens) (UniProt P08047); test: ATG_Sp1_CIS: Attagene CIS-FACTORIAL HepG2 Assay for human Specificity Protein 1 (Sp1) (AID 2282961); conditions: HepG2 Sp1 cis-reporter transcription, actives raise or lower the signal
# Transcription factor Sp1 (Homo sapiens), sequence (P08047 whole entry, looked up): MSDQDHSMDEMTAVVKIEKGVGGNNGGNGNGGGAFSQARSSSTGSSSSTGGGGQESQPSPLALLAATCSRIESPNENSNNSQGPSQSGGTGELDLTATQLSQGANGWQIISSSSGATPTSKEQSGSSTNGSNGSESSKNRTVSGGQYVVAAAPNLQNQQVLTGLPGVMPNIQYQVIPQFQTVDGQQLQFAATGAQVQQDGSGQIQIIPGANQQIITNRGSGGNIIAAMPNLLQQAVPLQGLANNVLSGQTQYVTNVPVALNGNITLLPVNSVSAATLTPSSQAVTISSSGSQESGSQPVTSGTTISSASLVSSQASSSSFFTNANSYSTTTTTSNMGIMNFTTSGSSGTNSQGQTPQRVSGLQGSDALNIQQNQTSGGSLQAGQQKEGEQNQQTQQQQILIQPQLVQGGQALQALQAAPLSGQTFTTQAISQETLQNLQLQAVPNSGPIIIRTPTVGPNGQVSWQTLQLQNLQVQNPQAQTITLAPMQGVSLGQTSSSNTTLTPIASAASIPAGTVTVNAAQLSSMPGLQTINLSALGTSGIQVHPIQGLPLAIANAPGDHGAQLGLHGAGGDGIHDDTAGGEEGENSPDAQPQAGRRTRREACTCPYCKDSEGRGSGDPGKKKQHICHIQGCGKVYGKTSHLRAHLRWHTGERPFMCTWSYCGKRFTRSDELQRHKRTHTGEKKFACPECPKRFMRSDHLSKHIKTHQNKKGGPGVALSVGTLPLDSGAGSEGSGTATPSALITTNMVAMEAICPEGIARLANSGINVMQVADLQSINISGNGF
# Summary of the method: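 Sp1-driven reporter mRNA, read as capillary electrophoresis fluorescence after RT-PCR, in transiently transfected HepG2 cells dosed for 24 h; signal change in either direction relative to DMSO.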
# [3] = ATG_SREBP_CIS: Attagene CIS-FACTORIAL HepG2 Assay for human Sterol Regulatory Element Binding (SREBP) (AID 2282962); conditions: HepG2 Attagene cis-factorial SREBP reporter, mRNA; actives raise or lower the signal
# Summary of the method: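 In this cis-format assay, HepG2 liver cells express reporters controlled by promoter elements responsive to native transcription factors. Exposure lasts 24 h; reporter mRNA fluorescence from capillary electrophoresis gives the signal, fitted bidirectionally against DMSO.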
# [4] = biological target: Signal transducer and activator of transcription 3 (Homo sapiens) (UniProt P40763); test: ATG_STAT3_CIS: Attagene CIS-FACTORIAL HepG2 Assay for human Signal Transducer and Activator of Transcription 3 (STAT3) (AID 2282963); conditions: HepG2, Attagene cis-factorial STAT3 reporter transcription; actives raise or lower the signal
# Signal transducer and activator of transcription 3 (Homo sapiens), sequence (P40763 whole entry, looked up): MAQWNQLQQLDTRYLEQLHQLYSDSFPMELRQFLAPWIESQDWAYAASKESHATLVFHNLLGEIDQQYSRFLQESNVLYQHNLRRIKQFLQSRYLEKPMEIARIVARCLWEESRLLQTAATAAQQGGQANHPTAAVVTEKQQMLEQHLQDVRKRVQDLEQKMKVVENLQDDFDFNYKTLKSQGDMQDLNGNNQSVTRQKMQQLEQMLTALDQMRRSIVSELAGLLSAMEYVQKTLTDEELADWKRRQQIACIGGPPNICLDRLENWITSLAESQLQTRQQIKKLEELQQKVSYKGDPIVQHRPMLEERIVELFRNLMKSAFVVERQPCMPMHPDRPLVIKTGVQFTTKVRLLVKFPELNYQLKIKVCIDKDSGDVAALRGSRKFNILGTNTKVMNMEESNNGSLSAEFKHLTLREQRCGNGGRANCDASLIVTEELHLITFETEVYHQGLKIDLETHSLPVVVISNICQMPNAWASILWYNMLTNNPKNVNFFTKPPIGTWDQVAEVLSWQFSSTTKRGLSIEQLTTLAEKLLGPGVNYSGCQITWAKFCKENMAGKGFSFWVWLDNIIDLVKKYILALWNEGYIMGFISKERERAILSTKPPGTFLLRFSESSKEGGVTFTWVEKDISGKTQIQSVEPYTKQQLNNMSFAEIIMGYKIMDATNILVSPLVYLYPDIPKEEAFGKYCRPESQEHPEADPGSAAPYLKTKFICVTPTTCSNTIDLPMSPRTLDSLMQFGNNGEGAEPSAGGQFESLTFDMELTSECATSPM
# Summary of the method: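 Readout is reporter transcript quantified by RT-PCR and capillary electrophoresis, with 6-FAM primer extension and HpaI digestion. Total RNA is taken 24 h after dosing transiently transfected HepG2 carrying cis-regulated reporter units. Bidirectional fit against DMSO.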
# [5] = ATG_TA_CIS: Attagene CIS-FACTORIAL HepG2 Assay for human TA Basal Promoter (AID 2282964); conditions: HepG2 Attagene CIS-factorial TA basal promoter reporter; actives raise or lower the signal
# Summary of the method: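 Transfected HepG2, 24 h compound exposure; RNA → RT-PCR → FAM primer extension → HpaI cut → CE fluorescence. Gain/loss-of-signal fitted against DMSO negative control. Background-control readout.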
# [6] = ATG_TCF_b_cat_CIS: Attagene CIS-FACTORIAL HepG2 Assay for human T-Cell-Factor with beta-catenin (TCF/b-cat) (AID 2282965); conditions: HepG2 TCF/beta-catenin cis-reporter transcription, actives raise or lower the signal
# Summary of the method: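 Measured: reporter mRNA in HepG2 transiently transfected with cis-promoter reporter units, 24 h after chemical addition. Fitting was bidirectional, DMSO as negative control.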
# [7] = ATG_TAL_CIS: Attagene CIS-FACTORIAL HepG2 Assay for human TAL Basal Promoter (AID 2282966); conditions: HepG2 Attagene cis-factorial TAL promoter reporter; actives raise or lower the signal;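 further: background control endpoint measuring basal TAL promoter reporter mRNA not a specific factor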
# Summary of the method: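 After 24 hours of chemical exposure, transfected HepG2 cells yielded RNA that was converted to 6-FAM-labelled, HpaI-digested reporter fragments for capillary electrophoresis. Values derive from bidirectional fitting against DMSO controls.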
# [8] = ATG_TGFb_CIS: Attagene CIS-FACTORIAL HepG2 Assay for human Transforming Growth Factor (TGF) (AID 2282967); conditions: HepG2 Attagene CIS TGFb reporter, mRNA transcription; actives raise or lower the signal
# Summary of the method: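 Readout: fluorescently labeled reporter cDNA fragments resolved by capillary electrophoresis after RT-PCR. Transfected HepG2 cells dosed for 24 h; endogenous TF activity at TGFB1-linked cis element; gain or loss fitted relative to DMSO.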
# [9] = ATG_RORE_CIS: Attagene CIS-FACTORIAL HepG2 Assay for human RAR-related Orphan Receptor Element (RORE) (AID 2282959); conditions: HepG2 Attagene cis-factorial RORE reporter, mRNA; actives raise or lower the signal
# Summary of the method: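 Fluorescence intensity of reporter-specific cDNA fragments, separated by capillary electrophoresis, gives the signal. Source: HepG2 liver cells transiently transfected with cis-element reporters and exposed 24 h; DMSO-normalized bidirectional fit.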
smiles,measurement,setting,value
C#CCOC(=O)/C=C(C)/C=C/CC(C)CCCC(C)C (stereo not given),outcome,[1],inactive
same,outcome,[2],inactive
same,outcome,[3],inactive
same,outcome,[4],inactive
same,outcome,[5],inactive
same,outcome,[6],inactive
same,outcome,[7],inactive
same,outcome,[8],inactive
N#CCCC(Br)(C#N)CBr (stereo not given),outcome,[9],inactive
same,AC50,[1],49.4 µM (active)
same,outcome,[3],inactive
same,outcome,[4],inactive
same,outcome,[5],inactive
same,AC50,[6],51 µM (active)
same,outcome,[8],inactive
OCCN(CCO)CCO,outcome,[1],inactive
same,outcome,[2],inactive
same,outcome,[3],inactive
same,outcome,[4],inactive
same,outcome,[5],inactive
same,outcome,[6],inactive
same,outcome,[7],inactive
same,outcome,[8],inactive
OC[P+](CO)(CO)CO,outcome,[1],inactive
same,outcome,[2],inactive
same,outcome,[3],inactive
same,outcome,[4],inactive
same,outcome,[5],inactive
same,outcome,[6],inactive
same,outcome,[7],inactive
same,outcome,[8],inactive
O=C(O)COc1ccc(Cl)cc1,outcome,[1],inactive
same,outcome,[2],inactive
same,outcome,[3],inactive
same,outcome,[4],inactive
same,outcome,[5],inactive
same,outcome,[6],inactive
same,outcome,[7],inactive
same,outcome,[8],inactive
C=CCc1ccccc1O,outcome,[9],inactive
same,outcome,[1],inactive
same,outcome,[3],inactive
same,outcome,[4],inactive
same,outcome,[5],inactive
same,outcome,[7],inactive
same,outcome,[8],inactive
Nc1nc(N)nc(Cl)n1,outcome,[1],inactive
same,outcome,[2],inactive
same,outcome,[3],inactive
same,outcome,[4],inactive
same,outcome,[5],inactive
same,outcome,[6],inactive
same,outcome,[7],inactive
same,outcome,[8],inactive
CCOc1cc(C=O)ccc1O,outcome,[9],inactive
same,outcome,[1],inactive
same,outcome,[3],inactive
same,outcome,[5],inactive
same,outcome,[6],inactive
same,outcome,[7],inactive
same,outcome,[8],inactive
CC(C)O.CC(C)O.OCCN(CCO)CCO.OCCN(CCO)CCO.[Ti],outcome,[1],inactive
same,outcome,[2],inactive
same,outcome,[3],inactive
same,outcome,[5],inactive
same,outcome,[6],inactive
same,outcome,[8],inactive
Cc1ccccc1OP(=O)(Oc1ccccc1)Oc1ccccc1,outcome,[1],inactive
same,outcome,[2],inactive
same,AC50,[3],7.9 µM (active)
same,outcome,[4],inactive
same,outcome,[5],inactive
same,outcome,[7],inactive
same,outcome,[8],inactive
CN(C)[C@@H]1C(=O)C(C(N)=O)=C(O)[C@@]2(O)C(=O)C3=C(O)c4c(O)ccc(Cl)c4[C@@](C)(O)[C@H]3C[C@@H]12,outcome,[1],inactive
same,outcome,[2],inactive
same,outcome,[3],inactive
same,outcome,[4],inactive
same,outcome,[5],inactive
same,outcome,[6],inactive
same,outcome,[7],inactive
same,outcome,[8],inactive
CC(C)N(C(=O)CCl)c1ccccc1,AC50,[1],48.2 µM (active)
same,AC50,[2],26.5 µM (active)
same,AC50,[3],33.4 µM (active)
same,outcome,[5],inactive
same,outcome,[6],inactive
same,AC50,[8],8.03 µM (active)
c1ccc2sc(SNC3CCCCC3)nc2c1,outcome,[1],inactive
same,AC50,[2],184 µM (active)
same,AC50,[3],148 µM (active)
same,outcome,[4],inactive
same,outcome,[5],inactive
same,outcome,[6],inactive
same,AC50,[8],34.4 µM (active)
CCCCCCCCCCCCc1cccc(S(=O)(=O)O)c1,outcome,[1],inactive
same,outcome,[3],inactive
same,outcome,[4],inactive
same,outcome,[5],inactive
same,outcome,[7],inactive
same,outcome,[8],inactive
O=C(N[C@H]1CN2CCC1CC2)c1ccc2c(c1)OCCO2,outcome,[9],inactive
same,outcome,[1],inactive
same,outcome,[3],inactive
same,outcome,[4],inactive
same,outcome,[5],inactive
same,outcome,[8],inactive
CNC(=O)O/N=C/C(C)(C)S(C)(=O)=O,outcome,[9],inactive
same,outcome,[1],inactive
same,outcome,[3],inactive
same,outcome,[5],inactive
same,outcome,[6],inactive
same,outcome,[7],inactive
same,outcome,[8],inactive
CCCCCCCCCCCCOS(=O)(=O)O,outcome,[1],inactive
same,outcome,[2],inactive
same,outcome,[3],inactive
same,AC50,[4],11.1 µM (active)
same,outcome,[4],inactive
same,outcome,[5],inactive
same,outcome,[6],inactive
same,outcome,[7],inactive
same,outcome,[8],inactive
O=c1[nH]c(=O)n(Cl)c(=O)n1Cl,outcome,[1],inactive
same,outcome,[2],inactive
same,outcome,[3],inactive
same,outcome,[5],inactive
same,outcome,[6],inactive
same,outcome,[7],inactive
same,outcome,[8],inactive
O=CCCl,outcome,[1],inactive
same,AC50,[3],26.6 µM (active)
same,outcome,[4],inactive
same,AC50,[5],182 µM (active)
same,outcome,[6],inactive
same,outcome,[7],inactive
same,outcome,[8],inactive
COc1nn(C(=O)NS(=O)(=O)c2ccccc2OC(F)(F)F)c(=O)n1C,outcome,[1],inactive
same,outcome,[2],inactive
same,outcome,[3],inactive
same,outcome,[4],inactive
same,outcome,[5],inactive
same,outcome,[6],inactive
same,outcome,[7],inactive
same,outcome,[8],inactive
O=NN1CCCCCCC1,outcome,[1],inactive
same,outcome,[2],inactive
same,outcome,[3],inactive
same,outcome,[5],inactive
same,outcome,[6],inactive
same,outcome,[7],inactive
same,outcome,[8],inactive
Cc1cccc(OP(=O)(Oc2cccc(C)c2)Oc2cccc(C)c2)c1,outcome,[1],inactive
same,outcome,[2],inactive
same,outcome,[3],inactive
same,outcome,[4],inactive
same,outcome,[5],inactive
same,outcome,[6],inactive
same,outcome,[7],inactive
same,outcome,[8],inactive
CC(C)CP(=S)(S)CC(C)C,outcome,[1],inactive
same,outcome,[2],inactive
same,outcome,[3],inactive
same,outcome,[4],inactive
same,outcome,[5],inactive
same,outcome,[6],inactive
same,outcome,[7],inactive
same,outcome,[8],inactive
Oc1c(Cl)cc(Cl)cc1Cl,outcome,[1],inactive
same,outcome,[3],inactive
same,outcome,[4],inactive
same,outcome,[5],inactive
same,outcome,[6],inactive
same,outcome,[7],inactive
same,outcome,[8],inactive
O=c1nc(O)n(Cl)c(=O)n1Cl,outcome,[1],inactive
same,outcome,[3],inactive
same,outcome,[4],inactive
same,outcome,[5],inactive
same,outcome,[6],inactive
same,outcome,[7],inactive
same,outcome,[8],inactive
Cc1cc(SCc2sc(-c3ccc(C(F)(F)F)c(F)c3)nc2C)ccc1OCC(=O)O,outcome,[1],inactive
same,outcome,[2],inactive
same,outcome,[3],inactive
same,outcome,[4],inactive
same,AC50,[5],23 µM (active)
same,AC50,[6],24.8 µM (active)
same,AC50,[7],15.5 µM (active)
same,outcome,[8],inactive
CN(C)C(=S)S,outcome,[1],inactive
same,outcome,[2],inactive
same,outcome,[3],inactive
same,outcome,[4],inactive
same,outcome,[5],inactive
same,outcome,[6],inactive
same,outcome,[8],inactive
c1ccc2c(c1)Oc1ccccc1O2,outcome,[9],inactive
same,outcome,[1],inactive
same,outcome,[3],inactive
same,outcome,[5],inactive
same,outcome,[7],inactive
same,outcome,[8],inactive
CCCCC(CC)COC(=O)Cl (stereo not given),outcome,[1],inactive
same,outcome,[2],inactive
same,outcome,[3],inactive
same,outcome,[4],inactive
same,outcome,[5],inactive
same,outcome,[7],inactive
same,outcome,[8],inactive
CC1(C)COP(Oc2ccccc2)OC1,outcome,[1],inactive
same,outcome,[2],inactive
same,outcome,[3],inactive
same,outcome,[5],inactive
same,outcome,[6],inactive
same,outcome,[7],inactive
same,outcome,[8],inactive
CC(C)(c1ccccc1)c1cc(-n2nc3ccccc3n2)c(O)c(C(C)(C)c2ccccc2)c1,outcome,[1],inactive
same,outcome,[2],inactive
same,outcome,[3],inactive
same,outcome,[4],inactive
same,outcome,[5],inactive
same,outcome,[8],inactive
C#C[C@]1(O)CC[C@H]2[C@@H]3CCC4=CC(=O)CC[C@]4(C)[C@H]3CC[C@@]21C,outcome,[1],inactive
same,outcome,[2],inactive
same,outcome,[3],inactive
same,outcome,[5],inactive
same,outcome,[6],inactive
same,outcome,[7],inactive
same,outcome,[8],inactive
